Results from PubChem BioAssay AID463173 (ICCB-Longwood Screening Facility, Harvard Medical School, 2010).
Hit rate of the full screen: of about 52,000 compounds, about 1,700 (3.3%) were called active. Shown is part of a subset that was picked to be rich in actives. Values without a mark were called inactive. Rule as the data show it: active = survival mostly below about 52% (no sharp cut-off); inactive = mostly above about 56%.

system: Wild type; test: growth inhibition of S. aureus wild type versus tarO mutant, primary screen, teichoic acid synthesis inhibitors, RN4220, OD600 (AID 463173); details: S. aureus RN4220 wild type/DeltatarO growth, OD600, 18 h, active compounds read low, screened at 18.75 µg/mL (by protocol)

Q: `Cc1c(Cl)cccc1NC(=O)C(=O)NCCc1csc2nc(-c3ccccc3F)nn12` was tested. Which survival did it give?
A: 1% (active)

Q: With `CC(=O)c1ccc(N2CCN(C(=O)C3CCN(S(=O)(=O)c4c(C)noc4/C=C/c4ccc(C)cc4)CC3)CC2)cc1` as the compound, how does the survival read?
A: 127%

Q: How did the survival turn out when `CCOC(=O)CSc1ccc2nnc(CCNS(=O)(=O)c3ccccc3)n2n1` was run?
A: 87%

Q: For `COc1cccc(C(=O)Nc2ccc(-n3nncc3-c3ccc(Br)cc3)cc2)c1OC`, which survival is on record?
A: 143%

Q: With `COC(=O)c1sccc1S(=O)(=O)N(CC(=O)Nc1cccc(C)c1C)c1ccc(C)c(C)c1` as the compound, how does the survival read?
A: 69%

Q: For `Cc1ccc(Cl)cc1NC(=O)Nc1cccc(OCc2cc(=O)n3ccccc3n2)c1`, which survival is on record?
A: 64%

Q: With `COc1ccc(-c2cc(C(F)(F)F)nc(SCC(=O)NCc3ccc(Cl)cc3)n2)cc1` as the compound, how does the survival read?
A: 83%

Q: With `COc1cc(C(=O)OCc2cc(=O)n3ccsc3n2)cc(OC)c1OC` as the compound, how does the survival read?
A: -4% (active)

Q: How did the survival turn out when `Cc1ccc(Cl)cc1N1CCN(c2nc3ccc(C(=O)c4ccccc4)cc3n3cnnc23)CC1` was run?
A: -6% (active)

Q: How did the survival turn out when `COc1ccccc1N1CCN(C(=O)c2cc(-c3ccccc3O)on2)CC1` was run?
A: 66%

Q: How did the survival turn out when `CCc1nc2ccccc2n1CCCCOc1ccccc1C` was run?
A: 24% (active)

Q: How did the survival turn out when `Cc1cccc(Cn2c(=O)n(CCc3ccccc3)c(=O)c3c(C)c(C)sc32)c1` was run?
A: 90%

Q: How did the survival turn out when `Cc1ccc(S(=O)(=O)Nc2cc3c(cc2C)n(C)c(=O)c(=O)n3C)cc1` was run?
A: -4% (active)

Q: How did the survival turn out when `COC(=O)c1ccc2c(c1)N(CC(=O)Nc1cccc(C(F)(F)F)c1)C(=O)c1ccccc1S2` was run?
A: 77%

Q: How did the survival turn out when `O=C(NCCc1ccccc1Cl)C1CCN(c2nc3ccccc3nc2C(F)(F)F)CC1` was run?
A: 10% (active)

Q: With `Cc1ccc(N(C)C(=O)C2CCCN(c3ncnc4c3nc3n4CCCCC3)C2)cc1C` (stereo unspecified) as the compound, how does the survival read?
A: 127%

Q: How did the survival turn out when `COc1cccc(OCc2nc3ccccc3n2Cc2ccccc2)c1` was run?
A: 86%

Q: How did the survival turn out when `COc1cccc(CNC(=O)CSc2n[nH]c(-c3ccccc3Cl)n2)c1` was run?
A: 75%

Q: Which survival does the source give for `Cc1ccc(Nc2nc(C(N)=O)c(NC(=O)c3ccccc3Br)s2)cc1` here?
A: 71%

Q: `CCOc1ccc(OC(=O)c2c(-c3ccccc3Cl)noc2C)cc1` was tested. Which survival did it give?
A: 59%

Q: How did the survival turn out when `CCN1CCN(C(=O)Cn2ncc3c4ccccc4n(Cc4ccccc4F)c3c2=O)CC1` was run?
A: 82%

Q: Which survival does the source give for `CCc1ccc(-n2c(=O)c3cccnc3n2CC(=O)Nc2cc(OC)ccc2OC)cc1` here?
A: 74%

Q: For `O=C(O)CC(C(=O)O)c1cn(Cc2ccccc2)c2ccccc12` (stereo unspecified), which survival is on record?
A: 105%

Q: How did the survival turn out when `COc1ccc(-c2nc3sc(CCNC(=O)C(=O)Nc4ccccc4C#N)c(C)n3n2)cc1` was run?
A: 85%

Q: For `CCOc1ccc(/C=C/C(=O)Nc2sc3c(c2C(=O)OC)C(C(=O)OC)CC3)cc1` (stereo unspecified), which survival is on record?
A: 75%

Q: How did the survival turn out when `Cc1sc2nc(CN(CCc3ccccc3)C(=O)c3ccco3)[nH]c(=O)c2c1C` was run?
A: 100%

Q: How did the survival turn out when `CCC(C(=O)Nc1cccc(C#N)c1)n1nc(-c2ccccc2)ccc1=O` (stereo unspecified) was run?
A: 79%

Q: How did the survival turn out when `COc1ccc(S(=O)(=O)NCCc2cn3ccsc3n2)cc1OC` was run?
A: -3% (active)

Q: For `CCOC(=O)c1scc(-c2ccc(C)cc2)c1S(=O)(=O)Nc1ccc(F)c(F)c1`, which survival is on record?
A: 72%

Q: For `COc1ccc(OCc2nc(-c3ccc(OC)c(OC)c3)no2)cc1`, which survival is on record?
A: 70%

Q: Which survival does the source give for `COc1cccc(C2CC(=O)Nc3c2ccc(C)c3C)c1OC` (stereo unspecified) here?
A: 87%

Q: For `Cc1ccc(C)c(CNC(=O)C2CCN(c3nc4ccccc4nc3C(F)(F)F)CC2)c1`, which survival is on record?
A: 88%

Q: How did the survival turn out when `CCCN1CCN(c2cc3c(cc2F)c(=O)c(S(=O)(=O)c2ccc(CC)cc2)cn3CC)CC1` was run?
A: 70%

Q: `O=C(Cn1cc(S(=O)(=O)Cc2ccccc2Cl)c2ccccc21)NCCc1ccccc1` was tested. Which survival did it give?
A: 65%

Q: How did the survival turn out when `COc1ccc(CN(CCC(c2ccc3c(c2)OCO3)c2ccccc2OC)C(C)=O)cc1` (stereo unspecified) was run?
A: 8% (active)

Q: `CCc1ccccc1N(CC)C(=O)c1cc2c(s1)-c1ccccc1SC2` was tested. Which survival did it give?
A: -1% (active)

Q: For `Cc1ccc(CSc2oc(-c3cccs3)nc2S(=O)(=O)c2ccc(C)cc2)cc1`, which survival is on record?
A: 128%

Q: `CCc1nn2c(=O)c(S(=O)(=O)Nc3ccc(C)cc3C)c(C)nc2s1` was tested. Which survival did it give?
A: 75%

Q: For `CC(C)(C)OC(=O)N1CCC(c2c(C(=O)NCCc3ccccc3)cnn2-c2ccc(F)cc2)CC1`, which survival is on record?
A: 78%

Q: With `CC(=O)c1ccc(S(=O)(=O)Nc2ccc(-c3ccc(N4CCCCCC4)nn3)cc2)cc1` as the compound, how does the survival read?
A: 83%

Q: For `Cc1ccc2nc(Nc3ccc(Br)cc3)nc(-c3ccccc3)c2c1`, which survival is on record?
A: 56%

Q: With `O=C(Nc1cccc(Cl)c1)C1CCCN(c2ncnc3c2nc2n3CCCCC2)C1` (stereo unspecified) as the compound, how does the survival read?
A: 36%

Q: For `Cc1ccc(-c2nnc(Nc3ccc(Br)cc3)c3ccccc23)cc1S(=O)(=O)N1CCCCC1`, which survival is on record?
A: 89%

Q: With `Cc1ccc2c(CNCCc3ccco3)c(C(=O)O)n(Cc3ccc(F)cc3)c2c1` as the compound, how does the survival read?
A: 66%

Q: Which survival does the source give for `CCOC(=O)c1cc(S(=O)(=O)Nc2cc(F)ccc2C)[nH]n1` here?
A: 75%

Q: Which survival does the source give for `COc1ccc(Cl)cc1NC(=O)Cn1nc(C(F)(F)F)c2c1CCCC2` here?
A: 9% (active)

Q: With `Cc1cccc(CSc2nc3c(c(=O)[nH]2)CCC3)c1` as the compound, how does the survival read?
A: 78%

Q: `CCOC(=O)C1CCCN(C(=O)c2ccc(C)c(NC(=O)c3nsc4ccccc34)c2)C1` (stereo unspecified) was tested. Which survival did it give?
A: 123%

Q: Which survival does the source give for `O=c1cc2nc(-c3ccccc3F)nc(SCc3ccc(Br)cc3)n2[nH]1` here?
A: -2% (active)

Q: With `Cc1ccc(C(=O)N2CCn3c4c(c5cc(C)ccc53)CCCC42)cc1` (stereo unspecified) as the compound, how does the survival read?
A: -10% (active)

Q: Which survival does the source give for `Cc1ccccc1C(=O)Nc1ccccc1C(=O)OCc1cc(=O)n2ccsc2n1` here?
A: 98%

Q: For `CCOc1ccccc1Nc1sc(C(=O)c2ccc(Cl)cc2)c(N)c1S(=O)(=O)c1ccccc1`, which survival is on record?
A: 19%

Q: `COc1ccc(OC)c(C2N=C(N)Nc3nc4ccccc4n32)c1` (stereo unspecified) was tested. Which survival did it give?
A: 72%

Q: `Cc1ccc(OC(=O)c2cc(-c3ccc4c(c3)OCCO4)on2)c(C)c1` was tested. Which survival did it give?
A: -6% (active)

Q: `CCOC(=O)c1scc(-c2ccc(C)cc2)c1S(=O)(=O)Nc1cc(OC)ccc1OC` was tested. Which survival did it give?
A: 76%

Q: With `Clc1cccc(-n2ncc3c(N4CCCCCC4)ncnc32)c1` as the compound, how does the survival read?
A: 81%

Q: How did the survival turn out when `CCOc1ccc(Cn2c(=O)sc3ccccc32)cc1` was run?
A: 72%

Q: With `O=C(C1CCN(S(=O)(=O)c2cccs2)CC1)N1CCN(c2ccccc2F)CC1` as the compound, how does the survival read?
A: 142%

Q: With `CCCCNC(=O)C1CCN(c2nc3ccccc3nc2C(F)(F)F)CC1` as the compound, how does the survival read?
A: 82%

Q: For `O=C(Nc1c(Cl)cccc1Cl)c1cc(-c2cccc(O)c2)on1`, which survival is on record?
A: 5% (active)

Q: `O=c1c(S(=O)(=O)c2ccccc2)cn(Cc2ccc(F)cc2)c2cc(N3CCCCC3)c(F)cc12` was tested. Which survival did it give?
A: 74%

Q: `COc1ccc2c(c1)Cc1sc(NC(=O)c3cccc(F)c3)nc1-2` was tested. Which survival did it give?
A: 69%

Q: Which survival does the source give for `Cc1ccc(NC(=O)CCCn2nc(C)c3c(C)n(-c4ccccc4)nc3c2=O)c(Cl)c1` here?
A: 113%

Q: `Cc1ccc(C)c(N2CCN(c3nc4ccccc4n4c(C)nnc34)CC2)c1` was tested. Which survival did it give?
A: 87%

Q: For `CCc1ccc(CNC(=O)C(C)n2ccc3cc(S(=O)(=O)N4CCCCCC4)ccc32)cc1` (stereo unspecified), which survival is on record?
A: 75%

Q: For `CCCCCc1ccc(-c2ccc(C(=O)Oc3ccc(C(=O)OC)cc3)cc2)nc1`, which survival is on record?
A: 74%

Q: For `Cc1ccc(CNC(=O)C(C)n2ccc3cc(S(=O)(=O)N4CCCC4)ccc32)cc1` (stereo unspecified), which survival is on record?
A: 66%

Q: With `CCOC(=O)CSc1nc2cc3c(cc2c(=O)n1CCCCCC(=O)NCc1ccc(OC)cc1)OCO3` as the compound, how does the survival read?
A: 71%

Q: How did the survival turn out when `COc1ccc(-c2c3c(=O)n(C)c(=O)n(C)c3c3c(C)nc4ccccc4n23)cc1` was run?
A: 74%

Q: For `Cc1ccccc1CN1C(=O)c2ccccc2Sc2ccc(C(=O)N3CCCC3)cc21`, which survival is on record?
A: 85%

Q: Which survival does the source give for `CN(C)c1cc(Nc2ccc(Cl)cc2)c2c3c(onc13)-c1ccccc1C2=O` here?
A: 96%

Q: Which survival does the source give for `CNC(=O)C1CCC(Cn2c(=O)c3sccc3n(CC(=O)NCc3ccccc3)c2=O)CC1` (stereo unspecified) here?
A: 0% (active)

Q: `Cc1ccc2nc(-c3ccc(C)o3)c(Nc3ccc4c(c3)OCCO4)n2c1` was tested. Which survival did it give?
A: 19% (active)

Q: For `Cc1ccccc1OCc1nc2ccccc2n1Cc1ccccc1Cl`, which survival is on record?
A: 0% (active)

Q: `Cc1cccc(NC(=O)CN2C(=O)COc3ccc(S(=O)(=O)Nc4ccccc4)cc32)c1C` was tested. Which survival did it give?
A: 123%

Q: For `Cc1ccc(-n2ncc(C(=O)N3CCN(c4ncccn4)CC3)c2C2CCN(C(=O)OC(C)(C)C)CC2)cc1`, which survival is on record?
A: 71%

Q: How did the survival turn out when `CCn1c2c(c(=O)n3ncc(C(=O)Nc4ccc(F)cc4Cl)c13)CN(Cc1ccc(OC)cc1)CC2` was run?
A: 14% (active)

Q: Which survival does the source give for `CC1CC(C)CN(C(=O)c2ccc(Cl)cc2)C1` (stereo unspecified) here?
A: 117%

Q: `COc1cccc(C(=O)NC2CCCC2)c1` was tested. Which survival did it give?
A: 103%

Q: For `Cc1ccc2c(c1)c1c(c(=O)n(-c3ccccc3C)c(=O)n1CC(=O)NCC1CCCO1)n2C` (stereo unspecified), which survival is on record?
A: 66%

Q: How did the survival turn out when `COc1ccc(C)cc1NC(=O)Cn1c(=O)oc2cc(S(=O)(=O)N3CCCCC3)ccc21` was run?
A: 94%

Q: Which survival does the source give for `COc1ccc(Nc2nc(N)nc(CSc3nc4cc(OC)ccc4s3)n2)cc1` here?
A: 8% (active)

Q: For `CCOC(=O)c1cccc(NC(=O)N2CCC(CN3CCc4ccccc4C3)CC2)c1`, which survival is on record?
A: 71%

Q: With `O=C(CSc1nc2c([nH]c3ccccc32)c(=O)n1-c1ccccc1)NCc1ccc(F)cc1` as the compound, how does the survival read?
A: 87%

Q: How did the survival turn out when `CCC(c1nnnn1C1CCCC1)N1CCN(Cc2ccccc2)CC1` (stereo unspecified) was run?
A: 104%

Q: Which survival does the source give for `COc1ccc(CCn2c(=O)[nH]c3cc(C(=O)N4CCN(c5ccccc5)CC4)ccc3c2=O)cc1OC` here?
A: 102%

Q: Which survival does the source give for `Cc1ccc2cccc(NC(=O)c3ccc(-c4ccc(Cl)cc4Cl)o3)c2n1` here?
A: 69%

Q: For `CCCCOc1ccc(C2=NC(c3ccncc3)=Nc3ccc(Br)cc3N2)cc1`, which survival is on record?
A: -4% (active)

Q: `CCOC(=O)C(C)(C)Sc1nnc(COc2ccccc2)n1CC` was tested. Which survival did it give?
A: 100%

Q: For `Cc1cc(=O)n(Cc2ccc(Cl)cc2)c2c1c(C)nn2-c1ccccc1`, which survival is on record?
A: 131%

Q: How did the survival turn out when `COc1ccc(NCc2cccn2-c2nnc(N3CCCCCC3)s2)cc1` was run?
A: 78%
